Records with an inconclusive call do not appear. Values without a mark were called inactive. The call rests on the fitted dose curve; in most records, active means well fitted activation curve with a large enough effect in the signal ratio (not every such curve was filed as active); inconclusive means small, poorly fitted or top-dose-only effect, or a change in a side signal; inactive means flat fitted curve, though single readings scatter; the % refers to the signal ratio.

The nature of the test: qHTS assay for small molecule activators of the p53 signaling pathway (AID 651743). Further: series mostly up to about 92 µM; % of control where 0% means no effect. Particulars: HCT-116 p53RE-bla, beta-lactamase FRET ratio, 16 h; activation: active compounds read high. An excerpt:
National Center for Advancing Translational Sciences [NCATS] NIH Chemical Genomics Center [NCGC] U.S. Environmental Protection Agency [EPA] National Institutes of Environmental Health Sciences [NIEHS] National Toxicology Program [NTP] Assay Overview: p53, a tumor suppressor protein, is activated following cellular insult, including DNA damage and other cellular stresses. The activation of p53 regulates cell fate by inducing DNA repair, cell cycle arrest, apoptosis, or cellular senescence. The activation of p53, therefore, is a good indicator of DNA damage and other cellular stresses. The CellSensor p53RE-bla HCT-116 cell line (Invitrogen) contains a stably integrated beta-lactamase reporter gene under control of the p53 response elements. The activation of the report gene under culture conditions can be detected by fluorescence intensity. This cell line can be used to screen chemicals in a 1536-well plate format and to identify agonists that activate p53 signaling pathway.
Assay Protocol Summary: The p53RE-bla cells were dispensed at 4,000 cells/5 ul/well in 1536-well black wall/clear bottom plates using a Multidrop dispenser. After the assay plates were incubated at a 37 C/5% CO2 incubator for 5 hours, 23 nL of compounds dissolved in DMSO, positive controls or DMSO only was transferred to the assay plate by a pin tool. The plates were incubated at 37 C for 16 hours. After 1 uL of LiveBLAzer B/G FRET substrate was added using a Flying Reagent Dispenser, the plates were incubated at room temperature for 2 hours, and fluorescence intensity was measured by an Envision plate reader.
Take `CCOC(=O)c1ccccc1C`: the activation was 2.88%.
Turning to `C=C[Si](C)(C)O[Si](C)(C)C=C`, the activation was -3.83%.
The same measure for `Nc1cc(Cl)c(O)c(Cl)c1`: -2.82%; for `CCOCCOCCOC(C)=O`: 1.91%; for `CC(COc1ccc(C(C)(C)C)cc1)OS(=O)OCCCl` (stereo not given): 8.46%.
As to `C=C[Si](OCCOC)(OCCOC)OCCOC`, the activation is -3.03%.
As to `CCCCOCC(C)O` (stereo not given), the activation was -6.14%.
For `O=C(O)c1ccc2c(c1)C(=O)OC2=O`, the activation is -0.551%.
The same measure for `CCCCCCCC/C=C\CCCCCCCC(=O)OC`: 1.64%; for `CCOC(=O)C1=NN(c2ccc(Cl)cc2Cl)C(C)(C(=O)OCC)C1` (stereo not given): -4.17%.
The same measure for `CCN(Cc1cccc(S(=O)(=O)O)c1)c1ccc(C(=C2C=CC(=[N+](CC)Cc3cccc(S(=O)(=O)[O-])c3)C=C2)c2ccccc2)cc1`: -2.82%; for `O=c1n(CCO)c(=O)n(CCO)c(=O)n1CCO`: 3.11%; for `CC1(C)[C@@H]([C@@H](Br)C(Br)(Br)Br)[C@H]1C(=O)O[C@H](C#N)c1cccc(Oc2ccccc2)c1`: 11.9%.
The figure for `Brc1ccc(Br)c(Br)c1` is -2.82%.
For the compound `CCCCCCCCCCCCCCN(C)C`, the activation is 5.52%.
The same measure for `CC(Cl)(Cl)C(=O)OCCOc1cc(Cl)c(Cl)cc1Cl`: -0.345%; for `CCC(C)(C)C1CCC(O)CC1` (stereo not given): 1.97%.
On to `N[C@@H]1[C@@H](O)[C@H](O)[C@@H](CO)O[C@H]1O`, for which the activation was -3.01%.
As for `C[Si]1(C)O[Si](C)(C)O[Si](C)(C)O[Si](C)(C)O1`, the activation was -2.06%.
On to `CCCCCCCCCCCCCCCO`, for which the activation was -0.317%.
For the compound `Cl[Si](Cl)(Cl)c1ccccc1`, the activation was -5.69%.
`CCCCCCCCCCCO`: the activation was 1.01%.
Turning to `c1cc(-c2ccncc2)ccn1`, the activation was -5.33%.
Take `CCNc1nc(NC(C)CC)nc(OC)n1` (stereo not given): the activation is -1.96%.
With `C[Si](Cl)(Cl)c1ccccc1`, the activation was -1.52%.
The figure for `CC(=O)OC(C)(C)C1CC=C(C)CC1` (stereo not given) is -1.29%.
Take `CCCCN(CCCC)CCCCCCN(CCCC)CCCC`: the activation was -4.69%.
As for `CCCCN(CCCC)CCCC`, the activation is -3.01%.
`C/C=C/C=C/CCCCCCCO`: the activation was 7.24%.
On to `c1ccc2c(c1)Cc1ccccc1-2`, for which the activation is 2.83%.
For the compound `CN(C)c1nc(=O)n(C2CCC(O)CC2)c(=O)n1C` (stereo not given), the activation is 2.9%.
For `CC1(C)C(C=C(Cl)Cl)[C@H]1C(=O)OCc1cccc(Oc2ccccc2)c1` (stereo not given in full), the activation was -1.46%.
The same measure for `O=S(=O)(O)c1ccc(N=Nc2cc(S(=O)(=O)O)c3ccccc3c2O)c2ccccc12`: 2.63%.
In the case of `CC(C)c1ccc(C(C)C)cc1`, the activation is -6.39%.
For the compound `CCCCC/C=C\C/C=C\CCCCCCCC(=O)OC`, the activation was -2.82%.
The figure for `O=C(O)CN(CCO)CCN(CC(=O)O)CC(=O)O` is -0.291%.
In the case of `CCCCCCCC/C=C\CCCCCCCCCCCCC`, the activation is -1.77%.
For the compound `CCc1c(C(=O)O)c(=O)cnn1-c1ccc(Cl)cc1`, the activation is 1.9%.
For `CC1(C)[C@@H](C=C(Cl)Cl)[C@@H]1C(=O)OCc1cccc(Oc2ccccc2)c1`, the activation was -0.529%.
The same measure for `CC(=O)Nc1ccc(N=Nc2cc(C)ccc2O)cc1`: -6.18%.

Values taken from PubChem BioAssay (NCATS).
